Compounds without any hit were thinned out: in the full panel of roughly 83,000, 20% have a hit.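 For each line, cells grew in 96-well plates with the test compound present at a single concentration for 48 hours.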 Active and inactive are the calls of the source. How the source made its calls: active means growth percent below 10; inactive means the rest.

One experiment concerns SN12C renal. In words: NCI-60 one-dose screen, 48 h (100 = growth as untreated, 0 = no growth, -100 = all killed). Particulars: 10 µM unless noted.
Consider `COc1ccc(C(=NNS(=O)(=O)c2ccc(C)cc2)c2ccccc2)cc1OC`, for which the growth is 98.9% (inactive).

For `COc1cccc2c1C=CC1(O2)Oc2cccc(OC)c2C=C1C` (configuration not stated), the growth was 49% (inactive).

Take `Cc1csc(/N=C(N)/N=C(\N)c2cccnc2)n1`: the growth is 80.1% (inactive).

For the compound `Cc1ccc(/C=N/Nc2nc(Nc3ccccc3)nc(Nc3ccc(S(N)(=O)=O)cc3)n2)cc1`, the growth was 82.5% (inactive).

As to `CCCC[n+]1ccc(SCC(=O)n2ccc3ccccc32)c2ccccc21`, the growth was 96.5% (inactive).

As to `O=[N+]([O-])c1ccc(NC(=S)NNC(=S)Nc2ccc(Br)cc2)cc1`, the growth was 88.3% (inactive).

For the compound `CCOP(=O)(OCC)OC[C@]12CCC(C)(C)CC1C1=CC[C@@H]3[C@@]4(C)CCCNC(C)(C)[C@@H]4CC[C@@]3(C)[C@]1(C)CC2` (some centres not stated), the growth was 80.8% (inactive).

On to `CNC(=O)Nc1ccc(Nc2cc(-c3ccc(-n4cccn4)cc3)[nH]n2)c(C)c1`, for which the growth was 101% (inactive).

With `O=C(CCCCCCNC(=O)c1csc(Br)n1)NO`, the growth is 73.4% (inactive).

For `NS(=O)(=O)c1ccc(Nc2nc(N/N=C/c3ccc4c(c3)OCO4)nc(Nc3ccccc3)n2)cc1`, the growth was 54.3% (inactive).

With `CCc1cc2c(cc1Cl)nc1c(=O)[nH]c(=O)nc-1n2CCOCC(C)C`, the growth is 57.4% (inactive).

As to `COc1cc(C(=O)c2cc(C(C)=O)c3cccc(C)n23)cc(OC)c1OC`, the growth was 45.3% (inactive).

As for `Nc1ncc(-c2ccc3ncnc(NCc4ccccc4)c3c2)cn1`, the growth is 29.5% (inactive).

With `COc1ccc2c(c1)c(-c1nn3cc(-c4ccncc4)nc3s1)cn2C`, the growth was 84.3% (inactive).

The next experiment relates to UO-31 renal. The description is as above. Particulars: 10 µM unless noted.
Regarding `C#C[C@]1(O)CC[C@H]2[C@@H]3CC=C4c5sc(N(C)c6ccccc6)nc5CC[C@]4(C)[C@H]3CC[C@@]21C`, the growth was 106% (inactive).

`CC(=O)c1c([Si](C)(C)C)c2cc(C#N)ccn2c1C(=O)c1ccc(Br)cc1`: the growth was 77.2% (inactive).

On to `O=C(CSc1nc2ccccc2c(=O)n1-c1ccc(Cl)c(Cl)c1)Nc1ccc(S(=O)(=O)Nc2ccc(Cl)nn2)cc1`, for which the growth was 79.8% (inactive).

As to `C#CCN(C)CCCOc1ccc(NCc2ccc(/C=C/C(=O)NO)cc2)cc1Cl`, the growth was -57.4% (active).

For `O=C(NNc1nc2cc(F)cc(F)c2n2cccc12)c1cccnn1`, the growth is 15.4% (inactive).

`COc1ccc(/C(=N\NC(N)=S)c2ccc(Cl)cc2)cc1OC`: the growth was 34.5% (inactive).

As to `COc1ccc(-c2c(C(N)=O)c(N)n(Cc3nc4ccccc4[nH]3)c(=O)c2C#N)c(OC)c1`, the growth was 68% (inactive).

As for `Cc1cc(Br)ccc1-n1cc(C#N)c(N)c1C(=O)c1ccc(Br)cc1`, the growth is 80.1% (inactive).

On to `CN1CCN(Cc2ccc(NC(=O)c3cncc(C#Cc4cnc(N)nc4)c3)cc2C(F)(F)F)CC1`, for which the growth was 4.98% (active).

`CCOC(=O)c1c(NC(=O)c2ccc(C(F)(F)F)cc2)sc2c3c(ccc12)OCN(C)C3`: the growth is 70.9% (inactive).

In the case of `O=C1CSC(c2cn(-c3ccccc3)nc2-c2ccc(Cl)cc2)N1c1ccccc1` (configuration not stated), the growth was 83.8% (inactive).

`COc1ccc(-c2c3c(cn2Cc2cccc(OC)c2)-c2oncc2CCC3)cc1`: the growth was 81% (inactive).

As to `C#C[C@]1(O)CC[C@H]2[C@@H]3CC=C4c5sc(Nc6ccc(C)cn6)nc5CC[C@]4(C)[C@H]3CC[C@@]21C`, the growth is -63.7% (active).

Regarding `CCCCCCOC(=O)c1cc(-c2ccc(F)cc2)nc2ccccc12`, the growth was 86.6% (inactive).

`CN1CCN(c2ccc(Nc3nc(NCCNS(=O)(=O)c4ccccc4)c4sccc4n3)cc2)CC1`: the growth is 81.2% (inactive).

As for `CN1CCN(Cc2ccc(NC(=O)c3cncc(C#Cc4cnc5ccc(O[C@@H]6CCOC6)nn45)c3)cc2C(F)(F)F)CC1`, the growth was -91.8% (active).

Take `CC(C)(C)Nc1nc2c(OCCc3ccccc3)cccn2c1-c1ccc([N+](=O)[O-])cc1`: the growth is 31.6% (inactive).

Turning to `N#Cc1c(-c2cccs2)cc(-c2cnccn2)nc1SCC(=O)N/N=C/c1ccc(Cl)cc1`, the growth was 92.6% (inactive).

On to `CN(C)CCCOc1ccc(C(=C(c2ccccc2)C2CCCC2)c2ccc(OCCCN(C)C)cc2)cc1`, for which the growth is -96.8% (active).

Take `N#Cc1nc(-c2ccc(Cl)cc2)oc1N1CCC(S(=O)(=O)N2CCOCC2)CC1`: the growth was 73.2% (inactive).

`CC(=O)C1=C(C)NC(NNc2ccccc2)=NC1c1ccc([N+](=O)[O-])cc1` (configuration not stated): the growth was 73.3% (inactive).

Take `COC(=O)c1ccc(NC2=C(Cl)C(=O)C(C)=C(C)C2=O)cc1`: the growth was 65.1% (inactive).

On to `C=C(C=O)[C@@H]1CC[C@]2(C(=O)O)CC[C@]3(C)C(CC[C@@H]4[C@@](C)(CCC#N)[C@H](C(=C)C=O)CC[C@]43C)[C@@H]12` (some centres not stated), for which the growth is 32.8% (inactive).

The values are drawn from PubChem BioAssay (NCI).
